# Laboratory results taken from paper doi:10.1101/2024.03.05.583629.
# What was measured:
# pT7_6His-AlfaTag-HOXD13 = pT7_6His-AlfaTag-HOXD13 (human, UniProt P35453 263-343); assay: PADIT-seq; settings: dsDNA, one strand shown
# pT7_6His-AlfaTag-ZIF268 = pT7_6His-AlfaTag-ZIF268 (human, UniProt P18146 335-423); assay: PADIT-seq; settings: dsDNA, one strand shown
# pT7_6His-AlfaTag-HOXD13, sequence (P35453 263-343): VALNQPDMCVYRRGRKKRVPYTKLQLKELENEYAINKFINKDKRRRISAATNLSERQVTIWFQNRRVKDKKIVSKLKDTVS
Sequence,binding signal (pT7_6His-AlfaTag-HOXD13) [log2FC],binding signal (pT7_6His-AlfaTag-ZIF268) [log2FC]
CTCGAGGATATCAAGATCTGGCCTCGGCATATGGGCGGGAACCTCTAGCTAGCCGACTCACTATAGGGATAATCGCCCTGAGCAAAGACC,-0.745 ± 0.103,0.0376 ± 0.0849
CTCGAGGATATCAAGATCTGGCCTCGGCATTTTACTTGGAACCTCTAGCTAGCCGACTCACTATAGGGATAATCGCCCTGAGCAAAGACC,1.23 ± 0.0944,0.0654 ± 0.0956
CTCGAGGATATCAAGATCTGGCCTCGGCCTTTTAGAGGGAACCTCTAGCTAGCCGACTCACTATAGGGATAATCGCCCTGAGCAAAGACC,1.1 ± 0.092,0.0179 ± 0.0928
CTCGAGGATATCAAGATCTGGCCTCGGCCTTTTATCGGGAACCTCTAGCTAGCCGACTCACTATAGGGATAATCGCCCTGAGCAAAGACC,1.63 ± 0.0763,0.0806 ± 0.0794
CTCGAGGATATCAAGATCTGGCCTCGGCATCTTAAAAGGAACCTCTAGCTAGCCGACTCACTATAGGGATAATCGCCCTGAGCAAAGACC,1.62 ± 0.0869,0.00209 ± 0.0901
CTCGAGGATATCAAGATCTGGCCTCGGCCAAGTAAAAGGAACCTCTAGCTAGCCGACTCACTATAGGGATAATCGCCCTGAGCAAAGACC,0.682 ± 0.11,0.0157 ± 0.107
CTCGAGGATATCAAGATCTGGCCTCGGCGAATTAAAAGGAACCTCTAGCTAGCCGACTCACTATAGGGATAATCGCCCTGAGCAAAGACC,1.47 ± 0.0704,0.0118 ± 0.0724
CTCGAGGATATCAAGATCTGGCCTCGGCTCGGTAAAAGGAACCTCTAGCTAGCCGACTCACTATAGGGATAATCGCCCTGAGCAAAGACC,0.426 ± 0.0878,0.074 ± 0.0831
CTCGAGGATATCAAGATCTGGCCTCGGCCGCGACCGCGGAACCTCTAGCTAGCCGACTCACTATAGGGATAATCGCCCTGAGCAAAGACC,-0.85 ± 0.123,0.0618 ± 0.097
CTCGAGGATATCAAGATCTGGCCTCGGCCTGTGGGCGGGAACCTCTAGCTAGCCGACTCACTATAGGGATAATCGCCCTGAGCAAAGACC,–,2.23 ± 0.0754
CTCGAGGATATCAAGATCTGGCCTCGGCCGCCCACTGGGAACCTCTAGCTAGCCGACTCACTATAGGGATAATCGCCCTGAGCAAAGACC,-0.571 ± 0.123,0.278 ± 0.104
CTCGAGGATATCAAGATCTGGCCTCGGCTCACTAAAAGGAACCTCTAGCTAGCCGACTCACTATAGGGATAATCGCCCTGAGCAAAGACC,0.718 ± 0.11,0.00307 ± 0.107
CTCGAGGATATCAAGATCTGGCCTCGGCGCTTGGGCGGGAACCTCTAGCTAGCCGACTCACTATAGGGATAATCGCCCTGAGCAAAGACC,-0.995 ± 0.12,0.158 ± 0.0966
CTCGAGGATATCAAGATCTGGCCTCGGCGCGAAGGCGGGAACCTCTAGCTAGCCGACTCACTATAGGGATAATCGCCCTGAGCAAAGACC,-1.08 ± 0.132,0.278 ± 0.0993
CTCGAGGATATCAAGATCTGGCCTCGGCTCGTGGGCGGGAACCTCTAGCTAGCCGACTCACTATAGGGATAATCGCCCTGAGCAAAGACC,-0.771 ± 0.106,2.74 ± 0.0778
CTCGAGGATATCAAGATCTGGCCTCGGCGCGTGGTAAGGAACCTCTAGCTAGCCGACTCACTATAGGGATAATCGCCCTGAGCAAAGACC,-0.999 ± 0.124,0.49 ± 0.0946
CTCGAGGATATCAAGATCTGGCCTCGGCCGCCCATGGGGAACCTCTAGCTAGCCGACTCACTATAGGGATAATCGCCCTGAGCAAAGACC,–,0.0348 ± 0.099
CTCGAGGATATCAAGATCTGGCCTCGGCGTCATAAAAGGAACCTCTAGCTAGCCGACTCACTATAGGGATAATCGCCCTGAGCAAAGACC,2.72 ± 0.0783,0.00486 ± 0.0824
CTCGAGGATATCAAGATCTGGCCTCGGCCTTTTACGGGGAACCTCTAGCTAGCCGACTCACTATAGGGATAATCGCCCTGAGCAAAGACC,3.14 ± 0.0784,0.0515 ± 0.0862
CTCGAGGATATCAAGATCTGGCCTCGGCATTTTAAGAGGAACCTCTAGCTAGCCGACTCACTATAGGGATAATCGCCCTGAGCAAAGACC,2.98 ± 0.0964,0.0486 ± 0.104
CTCGAGGATATCAAGATCTGGCCTCGGCATTTTATACGGAACCTCTAGCTAGCCGACTCACTATAGGGATAATCGCCCTGAGCAAAGACC,2.61 ± 0.0763,0.0469 ± 0.0817
CTCGAGGATATCAAGATCTGGCCTCGGCTGTTGGGCGGGAACCTCTAGCTAGCCGACTCACTATAGGGATAATCGCCCTGAGCAAAGACC,-1.03 ± 0.1,0.111 ± 0.0773
